Assay outcomes: PubChem BioAssay, National Center for Advancing Translational Sciences (NCATS)
D3 antag: blocks the human D3 dopamine receptor; P35462; D3R cells, DiscoveRx beta-arrestin luminescence, antagonist mode; hits give low values; max response, negative = inhibition, %; 360,000 compounds, 2.5% hits; AID 652054; in the data active = max response below about -50%; inconclusive = no clear call, values can overlap the other calls; note: % is set by controls: 0 for no effect and ±100 for the full control effect
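Cells expressing the human receptor were seeded at 1500 cells/well, incubated overnight at 37 degrees C in 5% CO2, then exposed to library compounds with dopamine controls for 90 minutes at 37 degrees C before luminescent detection.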
DRD3 agonist: agonists of human D3 dopamine receptor; 410,000 compounds, 0.58% hits; D3R DiscoveRx beta-arrestin cells, luminescence, 90 min; AID 652048; max activation, %; P35462; in the data active = max activation above about 30%; note: 0% is about no effect
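Cells at 1500/well, incubated overnight, then treated with pinned compounds (dopamine as control) for 90 min at 37 degrees C. DiscoveRx reagent added for 30 - 60 minutes at room temperature; luminescence read.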
D1 antag: antagonists of human D1 dopamine receptor | HEK293 TREx D1 cells, calcium flux, dopamine EC80; hits give low values | activity change, negative = inhibition, % at 10 µM | 360,000 compounds, 3.2% hits; in the data active = activity change below about -30%; note: % is set by controls: 0 for no effect and ±100 for the full control effect
Target sequence (P21728 whole entry, looked up): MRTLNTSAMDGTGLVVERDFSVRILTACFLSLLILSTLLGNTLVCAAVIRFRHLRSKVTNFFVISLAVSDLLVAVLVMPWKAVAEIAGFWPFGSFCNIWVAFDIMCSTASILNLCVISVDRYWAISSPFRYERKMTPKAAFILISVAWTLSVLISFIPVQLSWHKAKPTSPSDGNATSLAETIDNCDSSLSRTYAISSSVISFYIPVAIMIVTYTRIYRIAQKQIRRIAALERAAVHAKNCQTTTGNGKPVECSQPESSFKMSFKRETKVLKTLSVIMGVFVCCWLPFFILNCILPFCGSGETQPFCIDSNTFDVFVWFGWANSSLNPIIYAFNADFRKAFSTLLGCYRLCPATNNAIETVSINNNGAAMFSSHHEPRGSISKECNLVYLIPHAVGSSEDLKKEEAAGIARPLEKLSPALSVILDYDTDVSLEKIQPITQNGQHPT
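Allosteric or orthosteric antagonism assessed as attenuation of the calcium response to EC80 dopamine, added 180 s after compound, in induced HEK293 Trex D1 cells loaded with no-wash calcium dye.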
D1 ag: human D1 receptor agonism. P21728. HEK293 T-REx D1 cells, calcium flux, agonist mode. activation, % at 2 µM. 360,000 compounds, 1% hits; in the data active = activation above about 30%; note: 0% is about no effect
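Tetracycline-induced HEK293 TREx D1 cells, force-coupled to calcium signalling, were dye-loaded with a no-wash calcium kit. Compound was pin-added after a 10 s baseline. Fluorescence was read kinetically at 1 cycle/s for 180 s, with calcium rises flagged as agonism.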
D1 potentiator: human D1 dopamine receptor positive modulation; HEK293 TREx D1 cells, calcium flux, dopamine EC20 potentiation; potentiation, % at 10 µM; 360,000 compounds, 0.036% hits; P21728; in the data active = potentiation above about 30%; note: 0% is about no effect
Active calls of the source: *; ? = inconclusive; / = no result given; ! = a repeat was not active. Most compounds without a hit are left out; they make up all but 6% or so of the library.

SMILES	D3 antag	DRD3 agonist	D1 antag	D1 ag	D1 potentiator
NCCc1cnc[nH]1	-1.3	9.1	-11.6	53.4*!	-3.5
O=C(NCc1ccccn1)NC12CC3CC(CC(C3)C1)C2	13.6	0.8	-82.3*	2.4	-4.5
COc1cc(NS(=O)(=O)c2ccc(C)cc2)c2ncccc2c1	-55.0*	-16.3	-7.6	0.7	-4.3
CCCN1C(=O)C2(c3ccccc31)c1c(oc3ccc(F)cc3c1=O)C(=O)N2CCCOC(C)C (centres undefined)	/	-15.2	9.0	-0.3	1.4
CCOC(=O)CSc1nc(C2CC2)cc(-c2ccc(Cl)cc2)c1C#N	2.6	4.2	-86.6*	12.2	4.2
CC(=O)NCC1(c2ccccc2)CCN(CCCC(=O)c2ccc(F)cc2)CC1	-115.7*	-8.2	/	/	/
O=C(Oc1cc(-c2ccccc2)no1)c1cccc(C(F)(F)F)c1	4.6	-4.5	-5.4	4.2	-2.9
CCC(=O)Nc1nc2ccccc2n1CCN(C)C	-81.2*	-0.7	7.3	0.3	-4.5
CC(OC(=O)c1cc(Br)ccc1O)C(=O)NC1(C#N)CCCCC1 (centres undefined)	0.8	-6.1	-12.9	36.3*	-7.0
O=C(Nc1c(C(=O)N2CCN(c3ccccc3F)CC2)oc2ccccc12)c1ccc(Br)o1	/	-10.6	10.1	1.1	0.3
Cc1ccc(S(=O)(=O)Nc2cccc3cccnc23)cc1	-80.6*	-11.7	-24.0	0.3	-6.8
O=C(CSc1nncn2c1cc1occc12)Nc1ccccc1C(F)(F)F	/	-12.9	-0.2	8.7	-4.4
CN1CCC(OC(c2ccccc2)c2ccc(Cl)cc2)C1 (centres undefined)	-73.7*	-17.2	/	/	/
CCOC(=O)c1c(C)[nH]c(C)c1S(=O)(=O)N1CCC(C(=O)NCc2ccc(N(C)C)cc2)CC1	/	1.4	11.6	6.0	-1.6
Cc1ccc(Cn2c(C(=O)NCc3ccccc3Cl)cc3sccc32)cc1	/	-20.4	-12.1	3.1	-0.1
Cc1[nH]n2c(=O)c3c(nc2c1-c1ccc(Cl)cc1)CCC3	-86.6*	-12.6	0.7	-0.9	-0.5
Cc1ccccc1CN1C(=O)c2ccccc2Sc2ccc(C(=O)NC(C)c3ccccc3)cc21 (centres undefined)	/	0.9	-12.1	1.1	-1.9
O=C(NCc1ccccc1)c1ccc(N2CCC3(CC2)CC(c2ccc(Cl)cc2)=NO3)c([N+](=O)[O-])c1	-63.3*	-23.0	-10.4	0.8	-5.5
COc1ccc(CNc2nc3nc(C)cc(C)n3n2)cc1OC	-56.0*	4.7	8.9	-3.3	-1.9
O=[N+]([O-])c1ccccc1/C=N\N1CCN(Cc2ccccc2Cl)CC1	0.3	-14.2	14.9	1.1	-2.5
COCCCN=C1NN=C(c2cc(C)n(-c3ccccc3)c2C)CS1	3.4	4.7	-18.8	1.4	4.8
N#Cc1ccccc1NC(=O)CSc1ncn[nH]1	/	-16.5	-34.9*	0.9	-2.6
COc1ccc(-c2nc(CNS(=O)(=O)c3cccc(F)c3)cs2)cc1	/	-7.8	-4.0	0.3	-3.0
COc1ccccc1-c1nc(-c2ccc(Br)o2)no1	6.1	-2.0	-34.8*!	4.2	0.9
COc1ccc2c(Cl)c(C(=O)N/N=C3\CCCC(=O)C3)sc2c1	-3.7	-2.9	-17.9	44.1*	-2.9
SMILES	D3 antag	DRD3 agonist	D1 antag	D1 ag	D1 potentiator
CCS(=O)(=O)c1ncc(Cl)c(C(=O)Nc2ccc(S(=O)(=O)N3CCCC(C)C3)cc2)n1 (centres undefined)	0.0	-32.7	-36.0*	0.7	-11.4
O=C(CN1C(=O)C2(SCC(=O)N2c2ccc(Cl)cc2)c2ccccc21)NCCc1ccccc1 (centres undefined)	/	-2.5	6.2	2.1	0.2
O=C(/C=C/c1ccccc1)NC(=S)NNC(=O)c1ccco1	2.7	2.5	-3.1	-2.5	6.3
COc1ccc(NC(=O)CCC(=O)OCc2ccc([N+](=O)[O-])cc2)cc1	-15.0	-0.6	-31.4*	1.7	0.3
Cc1cccc(C(=O)Nc2ccccc2C(=O)OCc2cc(=O)n3nc(C4CC4)sc3n2)c1	/	2.0	1.5	0.3	1.6
NNc1nc2c(-c3cccc(C(F)(F)F)c3)nnn2c2ccccc12	36.2	31.6*	-10.2	4.0	-0.1
